This is an account of results in PubChem BioAssay (EPA / NIEHS).

Experiment [1] can be described thus: Tanguay_ZF_120hpf_EYE_legacy: (Legacy) Oregon State University Tanguay Lab 120 Hour Post-fertilization zebrafish Assay for Eye Malformation (AID 2283636).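 Further: binary presence or absence of eye malformation scored by brightfield in 120 hpf larvae.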 Put shortly:
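Binary brightfield scoring of eye defects at 120 hpf after static exposure from 6 hpf of single pronase-dechorionated wild-type embryos (28C, 0.64% DMSO). Non-mortality endpoints omitted where embryos died; fit vs DMSO.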

Experiment [2] is described as follows: Tanguay_ZF_120hpf_SNOU_legacy: (Legacy) Oregon State University Tanguay Lab 120 Hour Post-fertilization zebrafish Assay for Snout Malformation (AID 2283637). Put shortly:
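Binary snout-malformation call at 120 hpf in wild-type 5D embryos, chorion removed by pronase, under static exposure from 6 hpf at 28C (0.64% DMSO). Embryos dying by 24 or 120 hpf excluded.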

Experiment [3] is described as follows: Tanguay_ZF_120hpf_JAW_legacy: (Legacy) Oregon State University Tanguay Lab 120 Hour Post-fertilization zebrafish Assay for Jaw Malformation (AID 2283638).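 On AC50: active means more embryos with jaw malformation than DMSO controls.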 The method, boiled down: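 Wild-type 5D embryos, chorion removed at 4 hpf, dosed singly from 6 hpf; 28C static, sealed, foil-covered, to 120 hpf. Endpoint: jaw defect yes/no (brightfield); mortality excludes scoring.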

Experiment [4] is described as follows: Tanguay_ZF_120hpf_OTIC_legacy: (Legacy) Oregon State University Tanguay Lab 120 Hour Post-fertilization zebrafish Assay for Otic Vesicle Malformation (AID 2283639). The method, boiled down:
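Binary scoring of otic vesicle defects at 120 hpf in zebrafish (Tropical 5D) held under static exposure at 28C, sealed and shaded, with final DMSO 0.64%. Embryos dying by 24 or 120 hpf excluded; fitted positively against DMSO.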

Experiment [5] can be described thus: Tanguay_ZF_120hpf_PE_legacy: (Legacy) Oregon State University Tanguay Lab 120 Hour Post-fertilization zebrafish Assay for Pericardial Edema (AID 2283640).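 On AC50: potency for increased incidence of pericardial edema versus DMSO baseline.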 The method, boiled down:
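Zebrafish larvae are exposed from early development to 120 hpf at 28C, with 0.64% DMSO final. Each surviving larva receives a yes/no pericardial edema call by brightfield imaging, analysed relative to the DMSO baseline.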

Experiment [6] can be described thus: Tanguay_ZF_120hpf_BRAI_legacy: (Legacy) Oregon State University Tanguay Lab 120 Hour Post-fertilization zebrafish Assay for Brain Malformation (AID 2283641). The method, boiled down:
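Static exposure of staged wild-type embryos until 120 hpf, kept at 28C with light excluded and final DMSO of 0.64% (vol/vol). Presence or absence of brain malformation was noted under brightfield; mortality precluded scoring.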

Experiment [7] in a line: Tanguay_ZF_120hpf_SOMI_legacy: (Legacy) Oregon State University Tanguay Lab 120 Hour Post-fertilization zebrafish Assay for Somite Malformation (AID 2283647). Put shortly:
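Somitogenesis defects are recorded as binary calls in whole larvae at 120 hpf after continuous static chemical exposure starting at 6 hpf in dechorionated 5D embryos. DMSO serves as negative control and baseline.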

Experiment [8] is described as follows: Tanguay_ZF_120hpf_PFIN_legacy: (Legacy) Oregon State University Tanguay Lab 120 Hour Post-fertilization zebrafish Assay for Pectoral Fin Malformation (AID 2283648).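 Further: each larva judged yes or no for fin defect by brightfield with dead larvae skipped.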 Put shortly:
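Pectoral fin malformation was recorded as a binary endpoint at 120 hpf in wild-type Tropical 5D larvae, which had been dechorionated and exposed statically from 6 hpf at 28C in 0.64% DMSO. Dead embryos were excluded.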

A short description of experiment [9]: Tanguay_ZF_120hpf_CFIN_legacy: (Legacy) Oregon State University Tanguay Lab 120 Hour Post-fertilization zebrafish Assay for Caudal Fin Malformation (AID 2283649). The method, boiled down:
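Single dechorionated 5D wild-type embryos are dosed at 6 hpf (final DMSO 0.64%) and held statically at 28C. Caudal fin malformation is recorded as present or absent at 120 hpf under brightfield, excluding dead embryos.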

The nature of experiment [10]: Tanguay_ZF_120hpf_PIG_legacy: (Legacy) Oregon State University Tanguay Lab 120 Hour Post-fertilization zebrafish Assay for Pigmentation Malformation (AID 2283650). Put shortly: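 Pigment malformation recorded as a binary call at 120 hpf in zebrafish (Tropical 5D) exposed singly from 6 hpf after pronase dechorionation. Static, sealed, 28C exposure, 0.64% DMSO; mortality excludes scoring; positive-direction fit against DMSO.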

Experiment [11] can be described thus: Tanguay_ZF_120hpf_CIRC_legacy: (Legacy) Oregon State University Tanguay Lab 120 Hour Post-fertilization zebrafish Assay for Circulatory Malformation (AID 2283651). Put shortly: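 Binary circulatory malformation call at 120 hpf by brightfield imaging of zebrafish larvae; chorion removed at 4 hpf, static exposure from 6 hpf in sealed dark plates at 28C, final DMSO 0.64%; non-mortality endpoints skipped if embryo died.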

Read-out in experiment [12]: kallikrein-3 (KLK3), KLK3 (gene 354)
Briefly: LTEA_HepaRG_KLK3: Life Technologies and Expression Analysis (LTEA) Assay for kallikrein-3 (KLK3) using HepaRG (AID 2283652; active means hit-call score of the fitted dose curve at least 0.9, where 1 is the maximum; inactive means score below 0.9). The conditions noted are these: mRNA level, 48 h; actives raise or lower the signal. Put shortly: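 KLK3 transcript levels were measured by TaqMan qRT-PCR with normalisation to three housekeeping genes. HepaRG cultures received chemicals for 48 h at up to 100 uM (half-log, 8 points, 0.5% DMSO vehicle), fitted in both directions against DMSO.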

A short description of experiment [13]: Tanguay_ZF_120hpf_SWIM_legacy: (Legacy) Oregon State University Tanguay Lab 120 Hour Post-fertilization zebrafish Assay for Swim Bladder Malformation (AID 2283654).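 Further: swim bladder malformation in each larva scored yes or no under brightfield.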 Put shortly:
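Scoring is binary for swim bladder defects at 120 hpf, by brightfield inspection of zebrafish larvae. Embryos were exposed singly from 6 hpf after pronase dechorionation, at 28C with 0.64% DMSO; mortality excluded scoring.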

Experiment [14] in a line: Tanguay_ZF_120hpf_TRUN_legacy: (Legacy) Oregon State University Tanguay Lab 120 Hour Post-fertilization zebrafish Assay for Truncated Body (AID 2283655). The method, boiled down:
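Single dechorionated zebrafish embryos received test chemical from 6 hpf in 0.64% DMSO, kept at 28C. At 120 hpf, brightfield inspection noted any truncated body.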

Experiment [15] is described as follows: Tanguay_ZF_120hpf_NC_legacy: (Legacy) Oregon State University Tanguay Lab 120 Hour Post-fertilization zebrafish Assay for Notochord and Tail Malformation (AID 2283656). The method, boiled down:
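Binary scoring of notochord distortion by brightfield microscopy; embryos dying were not scored. Wild-type Tropical 5D embryos, chorion removed, exposed singly and statically from 6 to 120 hpf, 28C, sealed, 0.64% DMSO.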

Read-out in experiment [16]: solute carrier (SLC10A1), SLC10A1 (gene 6554)
Briefly: LTEA_HepaRG_SLC10A1: Life Technologies and Expression Analysis (LTEA) Assay for solute carrier (SLC10A1) using HepaRG (AID 2283657; active means hit-call score of the fitted dose curve at least 0.9, where 1 is the maximum; inactive means score below 0.9). The conditions noted are these: mRNA level, 48 h; actives raise or lower the signal. Put shortly: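 SLC10A1 transcript measured by TaqMan qRT-PCR, housekeeping-normalised, after 48 h chemical treatment of human HepaRG cells. Eight concentrations (half-log, max 100 uM, 0.5% DMSO vehicle) in duplicate; fitted bidirectionally against DMSO baseline.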

Read-out in experiment [17]: matrix metalloproteinase-1 (MMP1), MMP1 (gene 4312)
Nature of the experiment: LTEA_HepaRG_MMP1: Life Technologies and Expression Analysis (LTEA) Assay for matrix metalloproteinase-1 (MMP1) using HepaRG (AID 2283658; active means hit-call score of the fitted dose curve at least 0.9, where 1 is the maximum; inactive means score below 0.9). Conditions: mRNA level, 48 h; actives raise or lower the signal. Put shortly: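 In this screen, human liver HepaRG cultures receive each chemical in duplicate for 48 h (top 100 uM, 0.5% DMSO). MMP1 expression is then quantified by TaqMan qRT-PCR with ACTB/GAPDH/POLR2A normalization.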

A short description of experiment [18]: Tanguay_ZF_120hpf_TR_legacy: (Legacy) Oregon State University Tanguay Lab 120 Hour Post-fertilization zebrafish Assay for Touch Response (AID 2283667). Put shortly:
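Binary touch-response endpoint in larvae at 120 hpf after static waterborne exposure from embryo stage (28°C, 0.64% DMSO vehicle, 5 uM trimethyltin chloride as positive control); embryos dead at 24 or 120 hpf excluded; fitted as gain versus DMSO.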

The subject of experiment [19] is Thyroperoxidase (TPO), gene 54314. Briefly: CCTE_Simmons_AUR_rTPO: CCTE's Amplex UltraRed Assay for Thyroperoxidase (TPO) Inhibition, Simmons Lab (AID 2283662).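 On AC50: potency for loss of signal meaning inhibition of peroxidase activity.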 Put shortly:
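Cell-free peroxidase activity assay using rat thyroid gland microsomes with excess H2O2 (300 uM) and 25 uM Amplex UltraRed. Compounds tested from 5 nM to 87.5 uM; fluorescence measured after 30 min at 37C, analysed relative to DMSO baseline.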

Experiment [20] can be described thus: CCTE_Simmons_CellTiterGLO_HEK293T: Viability Assessment in CCTE's Assays for Thyroperoxidase (TPO) Inhibition, Simmons Lab (AID 2283665).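 On AC50: cells exposed to compound for 24 h before readout; actives reduce ATP signal below DMSO vehicle meaning cytotoxicity.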 The method, boiled down:
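Luciferase-coupled ATP content after 24 h exposure gives viability; 8-point series from 5 nM to 87.5 uM final in 0.5% DMSO. Human HEK293T cells, 1% FBS medium, three biological replicates, dichlone positive control.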
In general terms: Cellular ATP, detected with luciferase, serves as a proxy for viable cell number.

Each structure is given as a SMILES string. Results filed as inconclusive are left out. Active and inactive are the calls of the source. How the source made its calls, unless noted: active means hit-call score of the fitted dose curve at least 0.9, where 1 is the maximum; inconclusive means response in the unintended direction; inactive means score below 0.9.

Broadly, the AC50 is the concentration at which the activity in the assay is half-maximal.

With `C1=Cc2cccc3cccc1c23`, the call in experiment [1], in [2], in experiment [3], in experiment [4], in [5] and in experiment [6] was inactive. Moreover, the call in experiment [7], in experiment [8], in experiment [9], in [10], in experiment [11] and in experiment [12] was inactive. Further, the result in experiment [13], in experiment [14], in experiment [15], in [16] and in [17] was inactive.
On to `OCCOCCO`, for which the result in experiment [1], in experiment [2], in experiment [3], in experiment [4], in experiment [5] and in experiment [7] was inactive. Besides, the outcome in experiment [8], in experiment [9], in [10], in [13], in [14] and in experiment [15] was inactive.
Regarding `Cn1cc(-c2ccccc2)c(=O)c(-c2cccc(C(F)(F)F)c2)c1`, the molecule was called inactive in experiment [1], in [2], in [3], in experiment [4], in experiment [5] and in experiment [6]. For the same molecule, the molecule was called inactive in experiment [7], in experiment [8], in [9], in [10], in [11] and in experiment [13]. Besides, the molecule was called inactive in experiment [14] and in [15]. In addition, in [18], the half-maximal activity concentration (AC50) was 41.1 µM (active).
As to `Nc1ccc(Oc2ccc(N)cc2)cc1`, the molecule was called inactive in [1], in [2], in experiment [3], in experiment [4], in [5] and in experiment [6]. Besides, the molecule was called inactive in experiment [7], in experiment [8], in experiment [9], in experiment [10], in experiment [13] and in experiment [15]. The molecule was classed as inactive in experiment [20] and in [18]. For the same molecule, the AC50 in [19] is 0.831 µM (active).
Regarding `CCOC(=O)[C@]1(c2ccccc2)Oc2ccccc2[C@@H]1N`, the call in experiment [1], in [2], in experiment [3], in [4], in experiment [5] and in [6] was inactive. In addition, the molecule was classed as inactive in experiment [7], in experiment [10], in experiment [11], in experiment [13], in [14] and in [15]. For the same molecule, the AC50 in [19] was 12.6 µM (active); in experiment [20] it was 36.6 µM (active).
Take `CCCCOC(=O)c1ccccc1C(=O)OCc1ccccc1`: the result in experiment [1], in [2], in experiment [3], in [4], in experiment [5] and in experiment [6] was inactive. Further, the result in experiment [7], in [8], in [9], in experiment [11], in experiment [14] and in experiment [15] was inactive. The outcome in experiment [19] and in experiment [18] was inactive. Further, the AC50 in experiment [20] was 8.68 µM (active).
In the case of `N#CC(Br)(Br)C(N)=O`, the molecule was classed as inactive in experiment [1], in experiment [2], in [3], in experiment [4], in [5] and in [6]. Also, the molecule was classed as inactive in experiment [7], in [8], in experiment [9], in experiment [11], in [13] and in experiment [14]. Also, the molecule was called inactive in experiment [19] and in [20].
For `CCCCC(CC)COC(=O)c1ccc(C(=O)OCC(CC)CCCC)c(C(=O)OCC(CC)CCCC)c1` (stereo not given), the molecule was called inactive in experiment [1], in [2], in [3], in experiment [4], in [5] and in experiment [6]. Further, the result in [7], in [8], in experiment [9], in experiment [10], in [13] and in experiment [14] was inactive. In addition, the outcome in [15], in [20] and in experiment [18] was inactive. In addition, the AC50 in [19] was 12.7 µM (active).
For the molecule `CCNS(=O)(=O)C(F)(F)C(F)(F)C(F)(F)C(F)(F)C(F)(F)C(F)(F)C(F)(F)C(F)(F)F`, the AC50 in experiment [1] was 53.6 µM (active); in experiment [2], 54.9 µM (active); in [3], 41.5 µM (active); in experiment [4] it was 46.9 µM (active); in experiment [5], 53.8 µM (active); in [6] it was 45.5 µM (active). Also, the AC50 in experiment [7] was 9.56 µM (active); in [8], 48.4 µM (active); in experiment [10], 46.8 µM (active); in [18], 17 µM (active). Also, the molecule was called inactive in experiment [11] and in experiment [15].
